Compounds with a hit are over-represented: about 7.4% of the library has one in this group of screens.
NPC1 promoter act: activators of NPC1 promoter | Potency, µM (doses to about 9.22 µM), actives largely listed as activators | Huh7 NPC1 promoter luciferase reporter, 24 h | 320,000 compounds, 2.4% hits; also: nearly all actives have a fitted effect of over 60% in size
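Stable NPC1-promoter luciferase Huh7 line; cpd (DMSO) 24 h, 37 °C, 5% CO2; Amplite luciferase reagent 10 min RT; luminescence readout. qHTS format.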
SMN2 splice up: enhancers of SMN2 splice variant expression; 210,000 compounds, 2.8% hits; HEK293 SMN2-luciferase splicing reporter, luminescence, 30-36 h; Potency, µM (top dose mostly 46.1 µM), usual class: activators; also: nearly all actives have a fitted effect of over 55% in size
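qHTS luciferase splicing reporter: luminescence rises when SMN2 exon 7 is included in transfected HEK293 cells. Compound exposure lasted 30-36 h at 37C, with 4.5 mM final sodium butyrate as control, followed by a ONE-Glo read.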
FLuc modulator: counter-screen for miR-21 project: firefly luciferase inhibitors or activators; P08659; purified FLuc, Km substrates, luminescence inhibition; Potency, µM (highest dose often 57.5 µM), actives largely listed as inhibitors; AID 588342; 360,000 compounds, 6.9% hits; also: nearly all actives have a fitted effect of over 55% in size
Target sequence (P08659 whole entry, looked up): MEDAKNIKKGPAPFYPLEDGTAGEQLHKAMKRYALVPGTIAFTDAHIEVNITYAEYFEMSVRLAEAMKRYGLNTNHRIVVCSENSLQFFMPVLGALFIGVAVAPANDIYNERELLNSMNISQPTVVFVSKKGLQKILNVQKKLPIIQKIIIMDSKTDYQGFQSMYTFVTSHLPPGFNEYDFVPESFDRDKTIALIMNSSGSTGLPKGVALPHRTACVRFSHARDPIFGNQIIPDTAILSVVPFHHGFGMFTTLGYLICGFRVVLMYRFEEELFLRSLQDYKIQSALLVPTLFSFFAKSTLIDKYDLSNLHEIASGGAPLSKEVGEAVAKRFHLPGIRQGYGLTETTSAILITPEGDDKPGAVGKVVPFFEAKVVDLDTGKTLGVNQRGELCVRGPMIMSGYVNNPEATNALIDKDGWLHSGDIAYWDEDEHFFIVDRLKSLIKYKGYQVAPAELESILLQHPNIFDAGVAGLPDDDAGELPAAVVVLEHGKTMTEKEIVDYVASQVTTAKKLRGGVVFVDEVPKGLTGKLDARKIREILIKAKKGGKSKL
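Purified P. pyralis luciferase, 10 nM final, with Km-level 10 uM D-luciferin and 10 uM ATP in 50 mM Tris acetate pH 7.5, 10 mM Mg acetate, 0.01% Tween-20, 0.05% BSA; 6-point qHTS titration about 60 µM downward; luminescence read.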
Rab9 prom act: activators of Rab9 promoter. Huh7 Rab9 promoter-luciferase reporter, luminescence, 24 h. Potency, µM (doses to about 9.22 µM), usual class: activators. 320,000 compounds, 2.8% hits. AID 485297; also: nearly all actives have a fitted effect of over 60% in size
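Cells were plated at 1500 per well in reduced-serum medium with 10% FBS and left 2 h. Compound in DMSO was then added for 24 h at 37 °C. Reporter signal was read by luminescence after 10 min with luciferase detection reagent.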
ELG1 genotox: induces genotoxicity in HEK293T cells with luciferase-tagged ELG1 | Potency, µM (top dose mostly 46 µM), usual class: activators | AID 504466 | 330,000 compounds, 1.3% hits | HEK293T ELG1-luciferase reporter, luminescence, 16 h; also: nearly all actives have a fitted effect of over 60% in size
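Genotoxicity was scored as increased ELG1-luciferase reporter signal, measured by ONE-Glo luminescence (30 min, room temperature). Compound or vehicle exposure of the HEK293T reporter cells lasted 16 hr at 37°C.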
Luc counter: blocks Kinase-Glo luciferase, a counter-screen artifact. Q27757. Kinase-Glo luciferase, ATP luminescence, 8 min. Potency, µM (series often up to 38.3 µM), hits mostly inhibitors. 200,000 compounds, 0.28% hits. AID 1379; also: nearly all actives have a fitted effect of over 60% in size
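Light output from Kinase-Glo luciferase with luciferin and 10 uM ATP in 50 mM imidazole pH 7.2, KCl, MgCl2, Tween 20, BSA; compound pin-delivered, 8-min ambient incubation, then luminescence read.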
Hits are given with their value; [ ] = remark or other dose. Calls follow the shape of the dose curve; as a rule, active = well fitted curve in the direction sought with a large enough effect; inconclusive = small, poorly fitted or top-dose-only effect, or another doubt; inactive = no such curve, though single readings can be large; an effect the other way counts as inactive or inconclusive.

Results for O=S(=O)(c1ccccc1)N1CN2CN(C1)CN(S(=O)(=O)c1ccccc1)C2 ?
SMN2 splice up: inactive[9.22 µM]; Luc counter: inactive[7.66 µM]

What do the screens show for `Oc1cccc(-c2nc3ccc4ccccc4c3c3c2CCC3)c1`?
NPC1 promoter act: inconclusive; SMN2 splice up: inconclusive; FLuc modulator: 6µM; Rab9 prom act: inconclusive; ELG1 genotox: inactive; Luc counter: inactive

How did CCOc1ccc(CNC(=O)c2cccc(NC(=O)C3=C(C)OCCS3)c2)cc1 do in these assays?
NPC1 promoter act: inactive; FLuc modulator: inconclusive; Rab9 prom act: inactive; ELG1 genotox: inactive

What do the screens show for `CCNC(=S)Nc1ccc(NC(=O)c2ccccc2O)cc1`?
NPC1 promoter act: inactive; FLuc modulator: 12µM; Rab9 prom act: inactive; ELG1 genotox: inactive

What do the screens show for `CNCc1ccccc1Sc1cccc(O)c1`?
NPC1 promoter act: inactive; SMN2 splice up: inconclusive; FLuc modulator: inactive; Rab9 prom act: inactive; ELG1 genotox: inactive; Luc counter: inactive

What do the screens show for `COc1cc2c(cc1NCc1ccc3c(c1)OCO3)oc1ccccc12`?
NPC1 promoter act: inactive; SMN2 splice up: 22µM; FLuc modulator: inconclusive; Rab9 prom act: inactive; ELG1 genotox: inactive; Luc counter: inactive

How did Cc1ccc(NC(=O)c2ccc(S(=O)(=O)N3CCCCCC3)cc2)nc1 do in these assays?
NPC1 promoter act: inactive; FLuc modulator: inconclusive; Rab9 prom act: inactive; ELG1 genotox: inactive

How did O=c1[nH]c2ccc(Cl)cc2c(-c2ccccc2)c1N1CCN(c2ccccn2)CC1 do in these assays?
NPC1 promoter act: inactive; SMN2 splice up: inactive; FLuc modulator: inactive; Rab9 prom act: inactive; ELG1 genotox: inactive; Luc counter: inactive

What do the screens show for `O=C(Nc1ccc(F)cc1)c1ccc2nc[nH]c2c1`?
NPC1 promoter act: inactive; SMN2 splice up: inconclusive; FLuc modulator: inconclusive; Rab9 prom act: inactive; ELG1 genotox: inactive; Luc counter: inactive

What do the screens show for `CCCc1ccc(Oc2cc(Cl)nc(N)n2)cc1`?
NPC1 promoter act: inactive; SMN2 splice up: inactive[1.84 µM]; FLuc modulator: inactive; Rab9 prom act: inconclusive; ELG1 genotox: inactive; Luc counter: inactive

How did O=C(Cc1cccs1)NCCS(=O)(=O)N1CCN(c2ccccc2F)CC1 do in these assays?
NPC1 promoter act: inactive; FLuc modulator: inactive; Rab9 prom act: inactive; ELG1 genotox: inactive

What do the screens show for `CCCCOc1cccc(C(=O)Nc2ccc(S(=O)(=O)Nc3cc(C)on3)cc2)c1`?
NPC1 promoter act: inactive; FLuc modulator: 19µM; Rab9 prom act: inactive; ELG1 genotox: inactive

Results for CC1=NOC(=O)/C1=C\c1ccc(-c2ccccc2Br)o1 ?
NPC1 promoter act: inactive; SMN2 splice up: inactive; FLuc modulator: 10.7µM; Rab9 prom act: inactive; ELG1 genotox: inactive; Luc counter: inactive

How did CC(C)Oc1ccc(C2CC(=O)N(c3cccc(/C=C/C(=O)O)c3)C2=O)cc1 (centres undefined) do in these assays?
NPC1 promoter act: inactive; FLuc modulator: 23.9µM; Rab9 prom act: inactive; ELG1 genotox: inactive

What do the screens show for `CCc1ccc(-c2nc3ccc(Br)cc3c(C(=O)O)c2C)s1`?
NPC1 promoter act: inactive; SMN2 splice up: inconclusive; FLuc modulator: 21µM; Rab9 prom act: inactive; ELG1 genotox: inactive

What do the screens show for `CC(=O)Nc1ccc2c(c1)OCCOCCOc1cc(NC(C)=O)ccc1OCCOCCOCCO2`?
NPC1 promoter act: inactive; SMN2 splice up: inactive; FLuc modulator: inactive; Rab9 prom act: inactive; ELG1 genotox: inactive; Luc counter: inactive

Results for CCc1ccc(/C=C2/Sc3ccccc3N(CC(=O)NCC3CCCO3)C2=O)cc1 (centres undefined) ?
NPC1 promoter act: inactive; FLuc modulator: 19µM; Rab9 prom act: inactive; ELG1 genotox: inactive

How did CN(C)c1ccc(/C=N/Nc2nncc3ccccc23)cc1 do in these assays?
NPC1 promoter act: 0.32µM; FLuc modulator: 0.43µM; Rab9 prom act: 0.32µM; ELG1 genotox: 0.73µM

What do the screens show for `CN(C)S(=O)(=O)c1cccc(NC(=O)c2cncc(Br)c2)c1`?
NPC1 promoter act: inactive; SMN2 splice up: inactive; FLuc modulator: inactive; Rab9 prom act: inactive; ELG1 genotox: inactive; Luc counter: inactive

What do the screens show for `CCCC(=O)Nc1c(-c2ccccc2)c(=O)c(C)nn1-c1ccc(C)cc1`?
NPC1 promoter act: inactive; FLuc modulator: inactive; Rab9 prom act: inactive; ELG1 genotox: inactive

How did COc1ccccc1NC(=O)CSc1nnc(-c2ccccc2)o1 do in these assays?
NPC1 promoter act: inconclusive; SMN2 splice up: 14µM; FLuc modulator: inactive; Rab9 prom act: inconclusive; ELG1 genotox: 18µM; Luc counter: inactive

Results for O=C(c1cc(-c2cccc(Cl)c2)on1)N1CCCCC1 ?
SMN2 splice up: inactive; FLuc modulator: 21µM

What do the screens show for `CN1CCN(C(=S)c2ccc(-c3cccc([N+](=O)[O-])c3)o2)CC1`?
NPC1 promoter act: 2.2µM; FLuc modulator: 6.7µM; Rab9 prom act: 2.2µM; ELG1 genotox: 10µM

What do the screens show for `CCOC(=O)C(CC)/C(C)=N\NC(=O)c1ccccc1O` (centres undefined)?
NPC1 promoter act: inactive; SMN2 splice up: inactive; FLuc modulator: inconclusive; Rab9 prom act: inactive; ELG1 genotox: inconclusive; Luc counter: inactive

What do the screens show for `Cc1cccc(NC(=O)CSc2nc3ccccc3o2)c1`?
NPC1 promoter act: 1.41µM; SMN2 splice up: inconclusive; FLuc modulator: inconclusive; Rab9 prom act: 0.891µM; ELG1 genotox: 1.46µM; Luc counter: inactive

How did Cc1c(Cl)cccc1NC(=O)NCCOCCn1c(=O)oc2ccccc21 do in these assays?
SMN2 splice up: inactive; FLuc modulator: inactive

What do the screens show for `C=CCn1c(SCCNC(C)=O)nc2cc(-c3ccccc3)sc2c1=O`?
NPC1 promoter act: inactive; FLuc modulator: inconclusive; Rab9 prom act: inactive; ELG1 genotox: inactive

What do the screens show for `O=C(Nc1ccc2c(c1)OCO2)c1ccc2c(c1)OCO2`?
NPC1 promoter act: 0.79µM; SMN2 splice up: 5µM; FLuc modulator: 2.1µM; Rab9 prom act: 0.56µM; ELG1 genotox: inconclusive; Luc counter: inconclusive

How did CC(C)(C)NC(=O)Nc1ccc2nccnc2c1 do in these assays?
NPC1 promoter act: 3.5µM; SMN2 splice up: inconclusive; FLuc modulator: 24µM; Rab9 prom act: 3.5µM; ELG1 genotox: inconclusive; Luc counter: inactive

How did O=C(O)Cn1cnc2c(oc3ccccc32)c1=O do in these assays?
NPC1 promoter act: inactive; FLuc modulator: inactive; Rab9 prom act: inactive; ELG1 genotox: inactive

Results for COC(=O)c1ccc(NC(=O)CSc2nccn2Cc2ccc(Cl)cc2)cc1 ?
FLuc modulator: inactive

What do the screens show for `Cc1ccc2nc(Nc3nc(=O)c4ccccc4n3C)nc(C)c2c1`?
NPC1 promoter act: inactive; SMN2 splice up: inactive; FLuc modulator: 2.13µM; Rab9 prom act: inactive; ELG1 genotox: inactive; Luc counter: inactive

What do the screens show for `Cc1ccc(-c2noc(-c3ccccc3Br)n2)cc1`?
NPC1 promoter act: 0.79µM; SMN2 splice up: 13µM; FLuc modulator: 0.67µM; Rab9 prom act: 2.8µM; ELG1 genotox: inconclusive; Luc counter: inactive

Results for Cc1ccnc(NC(=O)c2ccc([N+](=O)[O-])s2)c1 ?
NPC1 promoter act: 3.16µM; FLuc modulator: 13.5µM; Rab9 prom act: 3.55µM; ELG1 genotox: inconclusive

How did CC(/C=N/NC(=O)c1cccs1)=C\c1ccco1 do in these assays?
NPC1 promoter act: 3.16µM; SMN2 splice up: 11.2µM; FLuc modulator: 6.01µM; Rab9 prom act: 1.41µM; ELG1 genotox: 9.2µM; Luc counter: inactive
